From PubChem
Sfp inh: blocks B. subtilis Sfp PPTase activity | AID 1490 | actives 3.5% (n = 310,000) | Potency, µM, most hits filed as inhibitors | Q9F4F7 | Biochemical Sfp PPTase activity, qHTS;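 further: the enzyme is Sfp with the accession as filed and its product quenches rhodamine fluorescence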
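With Hepes-Na pH 7.6 buffer containing 10 mM MgCl2, Sfp (15 nM) modified BHQ-2-YbbR (12.5 uM) using rhodamine-CoA (5 uM). Two reads 30 minutes apart at 525/598 nm yielded each well's rate.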
G9a inh: inhibitors of human histone lysine methyltransferase G9a; Q96KQ7; G9a H3K9 monomethylation, AlphaScreen, 2 h; Potency, µM (titrated, usually from 102 µM), most hits filed as inhibitors; actives 8.8% (n = 350,000); further: nearly all actives have a fitted effect of over 75% in size
Target sequence (Q96KQ7 913-1193 limits assumed): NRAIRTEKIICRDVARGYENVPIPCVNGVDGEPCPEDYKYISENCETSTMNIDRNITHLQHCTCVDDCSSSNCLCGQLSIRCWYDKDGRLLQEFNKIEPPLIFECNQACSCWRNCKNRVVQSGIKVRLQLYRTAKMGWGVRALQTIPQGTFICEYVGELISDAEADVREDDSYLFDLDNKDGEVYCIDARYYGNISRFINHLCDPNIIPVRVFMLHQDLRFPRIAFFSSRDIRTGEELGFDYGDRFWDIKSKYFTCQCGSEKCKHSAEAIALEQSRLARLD
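AlphaScreen read-out: biotin-H3K9 peptide (500 nM) methylation by 20 nM enzyme with 20 uM SAM, 2 h at room temperature after 15 min compound preincubation; anti-monomethyl H3K9 antibody plus donor/acceptor beads, 10 min dark.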
HP1b binding inh: HP1-beta chromodomain-methylated histone interaction inhibition; P83916; AlphaScreen HP1-beta / biotin-H3K9me3 peptide binding; Potency, µM (series often up to 114 µM), usual class: inhibitors; actives 0.56% (n = 390,000); further: nearly all actives have a fitted effect of over 70% in size
Target sequence (P83916 whole entry, looked up): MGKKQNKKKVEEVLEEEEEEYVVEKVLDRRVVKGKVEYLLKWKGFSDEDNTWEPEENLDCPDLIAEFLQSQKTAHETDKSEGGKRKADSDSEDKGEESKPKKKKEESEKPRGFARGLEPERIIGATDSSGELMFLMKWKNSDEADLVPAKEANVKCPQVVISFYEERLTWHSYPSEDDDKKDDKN
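AlphaScreen: HP1-beta (50 nM) preformed 30 min with biotin-H3(1-18)K9me3 peptide (50 nM) in PBS pH 7.4, 0.01% Tween-20. Compound added for 30 min at RT, then streptavidin donor/nickel chelate acceptor beads (10 ug/mL) for 30 min.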
JMJD2A Tudor inh: inhibitors of human JMJD2A Tudor domain; actives 4.4% (n = 390,000); Potency, µM (highest dose often 114 µM), most hits filed as inhibitors; AlphaScreen JMJD2A-Tudor / H3K4me3 peptide binding; O75164; AID 504339; further: nearly all actives have a fitted effect of over 50% in size
BAZ2B inh: BAZ2B (human) inhibition; Potency, µM (highest dose often 114 µM), actives largely listed as inhibitors; AlphaScreen BAZ2B-H3K14Ac peptide displacement; Q9UIF8; AID 504333; actives 4.4% (n = 360,000); further: nearly all actives have a fitted effect of over 60% in size
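AlphaScreen luminescence quantifies BAZ2B engagement of H3K14Ac peptide; the protein and biotinylated peptide are both at 50 nM final, buffer PBS pH 7.4 with 0.01% Tween-20, all steps at room temperature.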
Of the large screens only hits and unclear results are named; the others gave an inactive call. Shown are actives, neighbours in structure and some others; about 12% of the full set was active somewhere. The call rests on the fitted dose curve; in most records, active means well fitted curve in the direction sought with a large enough effect; inconclusive means small, poorly fitted or top-dose-only effect, or another doubt; inactive means no such curve, though single readings can be large; an effect the other way counts as inactive or inconclusive.

Cc1nc(SC2CC(=O)N(c3ccccc3)C2=O)n[nH]1 (stereo not drawn)	Sfp inh 16µM, HP1b binding inh inconclusive, JMJD2A Tudor inh inconclusive, BAZ2B inh inconclusive (no result: G9a inh)
O=[N+]([O-])c1ccc(S(=O)(=O)N2CCSC2c2ccco2)cc1 (stereo not drawn)	Sfp inh 39.8µM, G9a inh 8.91µM, JMJD2A Tudor inh inconclusive, BAZ2B inh inconclusive
CCCCN1CCc2[nH]c(=S)[nH]c(=O)c2C1	Sfp inh inconclusive, G9a inh 35µM, JMJD2A Tudor inh 25µM
COc1ccc(C2C(CC(=O)O)=C(Nc3ccccc3)C(=O)N2c2ccccc2)cc1 (stereo not drawn)	G9a inh inconclusive
CC1CCN(C(=O)CC2C(=O)Nc3c2c(=O)n(C)c(=O)n3Cc2ccccc2)CC1 (stereo not drawn)	G9a inh 8.91µM
COc1ccc(OC)c(-n2c(C)cc(/C=C3\C(=N)N4N=C(CC(=O)N5CCOCC5)SC4=NC3=O)c2C)c1	G9a inh inconclusive
CCOC(=O)C1=C(COC(=O)c2cccnc2Cl)NC(=O)NC1C (stereo not drawn)	none (no result: Sfp inh)
Cc1nn(C)c(Nc2ccc(Br)cc2)c1Br	none
O=C(Nc1cccc(Cl)c1N1CCCC1)c1cccc(-c2cc3ccccc3oc2=O)c1	G9a inh 35.5µM
COc1cc(OC)nc(Oc2ccccc2C(=O)Oc2ccccc2Cl)n1	none (no result: G9a inh)
O=C(CN1CCN(c2ccc(O)cc2)CC1)NC(=O)NCc1ccco1	Sfp inh 39.8µM, G9a inh 7.94µM, HP1b binding inh inconclusive
CCOC1CCCC(n2cnc3c(=S)nc[nH]c32)O1 (stereo not drawn)	HP1b binding inh inconclusive, JMJD2A Tudor inh 18µM (no result: Sfp inh, G9a inh, BAZ2B inh)
O=C(c1ccc(COCC(F)(F)F)o1)N1CCCCCC1	none
O=c1c2ccccc2c(C=NCCc2ccccc2)c(O)n1Cc1ccccc1	JMJD2A Tudor inh inconclusive
COc1ccccc1OC(C)C(=O)Nc1ccc2c(c1)n(C)c(=O)n2C (stereo not drawn)	BAZ2B inh inconclusive
CCOC(=O)C(=Cc1cc(=O)c(OC)co1)C(=O)OCC	Sfp inh 6.3µM, G9a inh 10µM, HP1b binding inh inconclusive
COc1ccc(/C=C/C(=O)C2C(=O)C=C(C)OC2=O)cc1O (stereo not drawn)	BAZ2B inh 50.1µM
COCCC(=O)Nc1ccc2c(c1)CN(C(=O)CCSC)CC2	none
CCc1ccc(C(=O)c2cn(CC(=O)Nc3ccc(F)cc3)c3ccc(F)cc3c2=O)cc1	none (no result: Sfp inh)
Cc1cc(O)ccc1Nc1nc(-c2cccs2)cs1	G9a inh 45µM, JMJD2A Tudor inh inconclusive, BAZ2B inh inconclusive
Cc1nc2ccccn2c1-c1ccnc(SCc2ccc(Cl)cc2)n1	none (no result: G9a inh)
Cn1c(SCC(=O)N2CC(=O)Nc3ccccc32)nc2ccccc2c1=O	none (no result: Sfp inh)
C#CCOCCOCCOCCNc1nc(N2CCN(C(=O)[C@H](CCCCN)n3cc([C@@H](N)CO)nn3)CC2)nc(N2CCN(C(=O)[C@H](Cc3cc4ccccc4[nH]3)n3cc([C@@H](N)CO)nn3)CC2)n1	G9a inh inconclusive, BAZ2B inh 22µM (no result: HP1b binding inh, JMJD2A Tudor inh)
COc1ccc(Nc2nc(Cl)c(C=O)s2)cc1	none (no result: HP1b binding inh, JMJD2A Tudor inh)
O=C1NC2=C(CCc3ccccc32)C(c2ccccc2)N1 (stereo not drawn)	G9a inh 45µM
COCCn1c(CCC(=O)O)ccc1-c1cccs1	G9a inh 50µM
Cc1[nH]c2ccccc2c1C(C#N)(C#N)C1C(=O)c2ccccc2C1=O	Sfp inh inconclusive, HP1b binding inh 11µM, JMJD2A Tudor inh 13µM, BAZ2B inh 7.9µM
COc1cccc(NC(=O)[C@H](CC(C)C)NC(=O)[C@@H]2Cc3ccccc3CN2)c1	JMJD2A Tudor inh 79µM, BAZ2B inh inconclusive
COC(=O)c1sc(-c2ccc(C(C)(C)C)cc2)cc1NC(=O)CCC(=O)O	G9a inh 71µM
COc1cccc(Oc2ccc(S(=O)(=O)N3CCOCC3)cc2[N+](=O)[O-])c1	none (no result: Sfp inh, G9a inh, BAZ2B inh)
CCC(CO)Oc1cc(NC(=O)c2cccc(C)c2)c2ncn(C(C)C)c2c1 (stereo not drawn)	none (no result: Sfp inh, G9a inh, BAZ2B inh)
CS(=O)(=O)c1ccc(NS(=O)(=O)c2ccc(Cl)c(C(=O)NC3=NCCS3)c2)cc1	none (no result: Sfp inh, G9a inh, BAZ2B inh)
CCOC(=O)CSC1=C(C#N)C(c2ccc(Cl)cc2)CC(=O)N1 (stereo not drawn)	G9a inh 79.4µM
CC(=O)[C@H]1[C@@H]2C(=O)N(c3cccc(Cl)c3)C(=O)[C@@H]2[C@H]2c3ccccc3C=CN21	Sfp inh inconclusive, G9a inh 1.41µM, JMJD2A Tudor inh inconclusive, BAZ2B inh inconclusive
Cc1ccn2c(Nc3ccc4c(c3)OCO4)c(-c3ccc(C)o3)nc2c1	G9a inh 16µM, JMJD2A Tudor inh inconclusive (no result: Sfp inh)
COc1cc(NS(=O)(=O)c2ccc(C)cc2)ccc1-n1cnnn1	none (no result: BAZ2B inh)
CC(=O)N/C(=C\c1cccs1)C(=O)O	G9a inh inconclusive
COc1ccccc1N(C)S(=O)(=O)c1ccc(C(=O)Nc2ccc(C(N)=O)cc2)cc1	none (no result: Sfp inh, G9a inh, BAZ2B inh)
CCOc1c(C(N)=O)cc([N+](=O)[O-])cc1[N+](=O)[O-]	none
Oc1c(C(c2ccc(Cl)cc2)N2CCCC2)cc(Cl)c2cccnc12 (stereo not drawn)	G9a inh 25µM, JMJD2A Tudor inh 28µM, BAZ2B inh 32µM
CC(C)Sc1ccccc1C(=O)Nc1ccc2c(c1)n(C)c(=O)n2C	G9a inh 6.31µM, BAZ2B inh 56.2µM
CCOC(=O)c1c(-c2ccc(OC)cc2)csc1NC(=O)CSc1nnc(C)c(=O)[nH]1	none (no result: BAZ2B inh)
COc1cc(/C=N/NS(=O)(=O)c2ccc(C)c([N+](=O)[O-])c2)ccc1O	G9a inh inconclusive (no result: BAZ2B inh)
C=CCSc1nc2ccccc2n1C(=O)/C=C/c1ccc(OC)c(OC)c1	Sfp inh 28µM (no result: G9a inh)
COCC(C)n1c(SCC(=O)c2cc(C)n(C)c2C)nc2ccccc2c1=O (stereo not drawn)	G9a inh 40µM, JMJD2A Tudor inh inconclusive, BAZ2B inh 50µM
CCOc1ccc(NCc2cccn2-c2nnc(N3CCC(C(=O)NCc4ccccc4Cl)CC3)s2)cc1	G9a inh inconclusive (no result: Sfp inh)
COc1ccc(NC(=O)CC2SC(=NCC3CCCO3)NC2=O)c([N+](=O)[O-])c1 (stereo not drawn)	G9a inh inconclusive
CCn1c(C)nc2cc(C(=O)NNS(=O)(=O)c3ccc(C)c(C)c3)ccc21	none
O=C(CSc1nnnn1-c1ccccc1)NC1CCCc2ccccc21 (stereo not drawn)	G9a inh 35µM
CCc1ccc(-c2nc(CN3CCC(C(=O)NCCN(CC)c4ccccc4)CC3)c(C)o2)cc1	G9a inh inconclusive, HP1b binding inh inconclusive, JMJD2A Tudor inh 50µM, BAZ2B inh inconclusive
COc1cc(/C=C2\C(=N)N3N=C(S(C)(=O)=O)SC3=NC2=O)cc(OC)c1OCCOc1ccc(C)cc1	JMJD2A Tudor inh inconclusive, BAZ2B inh inconclusive
c1ccc(-c2csc(Nc3ccc4c(c3)OCCO4)n2)cc1	Sfp inh inconclusive, G9a inh 11.2µM, JMJD2A Tudor inh 70.8µM, BAZ2B inh 50.1µM
COc1cc(CN2CCCCC2)ccc1OCc1ccccc1	HP1b binding inh inconclusive, JMJD2A Tudor inh 31.6µM, BAZ2B inh inconclusive (no result: G9a inh)
O=[N+]([O-])c1ccc(-c2nc(Nc3ccc(O)cc3)c3ccccc3n2)cc1	G9a inh inconclusive
Cc1cccc(Cl)c1OCCN1CCCC1	G9a inh 40µM, JMJD2A Tudor inh 4µM, BAZ2B inh inconclusive
